# Laboratory results: PubChem BioAssay (Tox21)
# Inconclusive results are not listed. Where a call stands in place of a potency, no number is given. Unmarked numbers belong to inactive results. Active and inactive are the calls of the source. Unless noted, the call rests on the fitted dose curve; in most records, active means well fitted curve in the direction sought with a large enough effect in the repeat runs; inconclusive means weak or mixed curves; inactive means no such curve, though single readings can be large; an effect the other way counts as inactive or inconclusive.
# Assays:
# [1] = qHTS assay to identify small molecule antagonists of the estrogen related receptor (ERR) signaling pathway from Tox21 library - cell viability counter screen (AID 1224834); further: nearly all actives have a fitted effect of over 30% in size; further: potency means the concentration at half of the fitted maximal effect
# Summary of the method: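 In this quantitative HTS format, ERR cells receive compounds in DMSO and are incubated for 17.5 h at 37 C. Live-cell protease activity is then detected with CellTiter-Fluor.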
# [2] = target: Luciferin 4-monooxygenase (Photinus pyralis) (UniProt P08659); experiment: qHTS assay to identify small molecule inhibitors of firefly luciferase (AID 1224835); further: nearly all actives have a fitted effect of over 25% in size; further: potency means the concentration at half of the fitted maximal effect; on activity change, negative = inhibition: series mostly up to about 120 µM
# Summary of the method: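 Quantitative HTS format; KM concentrations of both substrates. Purified P. pyralis FLuc activity quantified from luminescence images.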
# [3] = qHTS assay to identify small molecule agonists of the constitutive androstane receptor (CAR) signaling pathway - cell viability counter screen (AID 1224836); further: nearly all actives have a fitted effect of over 45% in size; further: potency means the concentration at half of the fitted maximal effect; on viability change, negative = cytotoxic: series mostly up to about 92 µM
# Summary of the method: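 23 h treatment, 37 C, 5% CO2. Cell line: HepG2 stably expressing hCAR with a CYP2B6-2.2kb construct. Co-treatment: PK11195, 0.75 uM final. Read-out: CellTiter-Fluor fluorescence intensity.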
# [4] = qHTS assay to identify small molecule antagonists of the constitutive androstane receptor (CAR) signaling pathway - cell viability counter screen (AID 1224837); further: nearly all actives have a fitted effect of over 45% in size; further: potency means the concentration at half of the fitted maximal effect; on activity change, negative = cytotoxicity: series mostly up to about 92 µM
# Summary of the method: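 In quantitative HTS format, compounds at 15 concentrations were applied to HepG2 cells double-transfected with hCAR and CYP2B6-2.2kb under 50 nM CITCO stimulation; live-cell protease activity was read after 23 hr via CellTiter-Fluor.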
# [5] = qHTS assay to identify small molecule antagonists of the estrogen related receptor signaling pathway with the pleiotropic PPARgamma coactivator (PGC) from Tox21 10K library - cell viability counter screen (AID 1224840; active means well fitted cell-killing curve with a large enough effect in the repeat runs, not every such curve was filed as active; further: nearly all actives have a fitted effect of over 40% in size; further: potency means the concentration at half of the fitted maximal effect)
# Summary of the method: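 Viability counter screen, PGC/ERR cells: 17.5 h compound exposure at 37 C, CellTiter-Fluor fluorescence endpoint.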
# [6] = target: Nuclear receptor subfamily 1 group I member 3 (Homo sapiens) (UniProt Q14994); experiment: qHTS assay to identify small molecule antagonists of the constitutive androstane receptor (CAR) signaling pathway (AID 1224838); further: nearly all actives have a fitted effect of over 40% in size
# Summary of the method: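 CITCO-stimulated (50 nM final) HepG2 cells stably transfected with hCAR and CYP2B6-2.2kb luciferase were exposed to compounds at 15 concentrations for 24 h at 37 C/5% CO2. A luciferase reagent was added and luminescence recorded after 30 min.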
# [7] = qHTS assay to identify small molecule antagonists of the estrogen related receptor signaling pathway with the pleiotropic PPARgamma coactivator (PGC) from Tox21 10K library (AID 1224841; call rule not given here; further: actives are mostly falling curves and most rising ones were filed inactive; nearly all actives have a fitted effect of over 50% in size; further: potency means the concentration at half of the fitted maximal effect; on activity, negative = inhibition: series mostly up to about 92 µM)
# Summary of the method: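 In the PGC/ERR line, DMSO solutions of test chemicals are pin-delivered to 2,000 cells/well six hours after dispensing. Following eighteen hours' incubation, One-Glo reagent is added and luminescence recorded.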
# [8] = qHTS assay to identify small molecule agonists of the estrogen related receptor signaling pathway with the pleiotropic PPARgamma coactivator (PGC) from Tox21 10K library (AID 1224842); further: nearly all actives have a fitted effect of over 15% in size
# Summary of the method: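 PGC/ERR reporter cells (NTP line) were seeded 2,000 per well, rested 6 h at 37 C/5% CO2, then pin-dosed with compounds in DMSO for 18 h at 37 C; luciferase read by One-Glo luminescence after 30 min at room temperature.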
# [9] = target: Thyrotropin receptor (Homo sapiens) (UniProt P16473); experiment: qHTS assay to identify small molecule agonists of the thyroid stimulating hormone receptor (TSHR) signaling pathway (AID 1224843; calls by dose curve; further: nearly all actives have a fitted effect of over 45% in size)
# Summary of the method: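 Using 15 concentrations per compound in triplicate, cAMP production was monitored in TSHR-HEK293 cells after 30 min compound incubation at RT; HTRF reagents followed, with fluorescence intensity recorded after 1 h.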
# [10] = target: Nuclear receptor subfamily 1 group I member 3 (Homo sapiens) (UniProt Q14994); experiment: qHTS assay to identify small molecule agonists of the constitutive androstane receptor (CAR) signaling pathway (AID 1224839);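 further: HepG2 cells stably carrying human CAR and a CYP2B6 luciferase reporter; series mostly up to about 92 µM; nearly all actives have a fitted effect of over 15% in size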
# Summary of the method: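 Compounds tested at 15 concentrations on HepG2 cells stably harbouring hCAR and CYP2B6-2.2kb reporter constructs, co-treated with PK11195 (0.75 uM final), 24 h at 37 C; luminescent reporter signal quantified.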
# Nuclear receptor subfamily 1 group I member 3 (Homo sapiens), sequence (Q14994 whole entry, looked up): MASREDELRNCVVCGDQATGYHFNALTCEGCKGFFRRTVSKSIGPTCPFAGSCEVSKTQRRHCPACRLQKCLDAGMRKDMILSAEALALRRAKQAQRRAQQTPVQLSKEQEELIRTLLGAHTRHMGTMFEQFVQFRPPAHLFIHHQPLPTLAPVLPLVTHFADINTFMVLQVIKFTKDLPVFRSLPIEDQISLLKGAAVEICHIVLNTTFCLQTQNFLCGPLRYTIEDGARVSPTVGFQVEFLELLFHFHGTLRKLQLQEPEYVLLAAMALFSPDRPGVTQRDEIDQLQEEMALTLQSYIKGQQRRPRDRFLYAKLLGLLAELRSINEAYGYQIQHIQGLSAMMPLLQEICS
# Luciferin 4-monooxygenase (Photinus pyralis), sequence (P08659 whole entry, looked up): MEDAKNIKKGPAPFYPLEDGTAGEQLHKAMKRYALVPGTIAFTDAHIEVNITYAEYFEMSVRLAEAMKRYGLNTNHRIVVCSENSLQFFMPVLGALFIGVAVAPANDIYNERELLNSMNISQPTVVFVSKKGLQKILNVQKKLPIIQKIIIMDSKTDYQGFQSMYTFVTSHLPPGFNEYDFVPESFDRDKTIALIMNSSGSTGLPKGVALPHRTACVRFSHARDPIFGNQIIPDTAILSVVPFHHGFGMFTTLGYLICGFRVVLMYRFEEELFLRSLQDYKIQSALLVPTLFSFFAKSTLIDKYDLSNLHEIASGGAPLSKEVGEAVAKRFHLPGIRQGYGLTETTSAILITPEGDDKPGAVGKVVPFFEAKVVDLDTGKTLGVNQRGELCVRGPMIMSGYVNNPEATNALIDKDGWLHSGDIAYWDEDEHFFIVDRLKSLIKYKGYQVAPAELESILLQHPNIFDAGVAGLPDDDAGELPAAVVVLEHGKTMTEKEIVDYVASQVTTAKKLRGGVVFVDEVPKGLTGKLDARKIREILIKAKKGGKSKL
# Thyrotropin receptor (Homo sapiens), sequence (P16473 whole entry, looked up): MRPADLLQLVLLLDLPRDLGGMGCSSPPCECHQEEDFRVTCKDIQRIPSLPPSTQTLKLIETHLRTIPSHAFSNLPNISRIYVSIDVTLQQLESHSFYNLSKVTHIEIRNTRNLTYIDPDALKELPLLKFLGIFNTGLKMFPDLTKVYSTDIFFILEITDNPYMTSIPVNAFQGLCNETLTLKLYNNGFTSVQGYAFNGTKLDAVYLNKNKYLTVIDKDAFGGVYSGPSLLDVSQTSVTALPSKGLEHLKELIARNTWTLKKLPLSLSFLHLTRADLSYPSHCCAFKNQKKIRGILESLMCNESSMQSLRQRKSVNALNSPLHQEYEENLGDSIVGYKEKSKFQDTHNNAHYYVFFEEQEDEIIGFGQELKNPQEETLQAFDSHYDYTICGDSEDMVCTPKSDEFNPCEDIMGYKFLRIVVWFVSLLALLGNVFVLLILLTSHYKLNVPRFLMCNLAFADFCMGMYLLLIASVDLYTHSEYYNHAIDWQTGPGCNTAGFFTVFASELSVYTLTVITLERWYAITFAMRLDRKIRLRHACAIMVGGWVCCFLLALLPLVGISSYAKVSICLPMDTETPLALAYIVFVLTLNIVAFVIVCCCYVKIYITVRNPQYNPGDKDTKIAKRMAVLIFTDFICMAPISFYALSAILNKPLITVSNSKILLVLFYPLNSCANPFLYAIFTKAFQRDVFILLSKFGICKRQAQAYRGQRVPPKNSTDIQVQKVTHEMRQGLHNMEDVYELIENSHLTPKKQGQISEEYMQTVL
smiles,measurement,setting,value
O=C1OC(=O)C2C3C=CC(C3)C12 (stereo unspecified),Potency,[1],inactive
same,Potency,[2],inactive
same,Potency,[3],inactive
same,Potency,[4],inactive
same,Potency,[5],inactive
C[C@@H]1C[C@H]2O[C@@]3(O[C@@H]2C(C)(C)O)[C@H](O)[C@@]2(C)[C@@H]4CC[C@H]5C(C)(C)[C@@H](O[C@@H]6OC[C@@H](O)[C@H](O)[C@H]6O)CC[C@@]56C[C@@]46CC[C@]2(C)[C@@H]13,Potency,[1],inactive
same,Potency,[2],inactive
same,Potency,[3],inactive
same,Potency,[4],inactive
same,Potency,[6],inactive
same,Potency,[5],inactive
same,Potency,[7],inactive
same,Potency,[8],inactive
same,Potency,[9],inactive
O=C(Nc1ccc(S(=O)(=O)N2CCOCC2)cc1)c1cc(Cl)ccc1NS(=O)(=O)c1ccc(Cl)s1,Potency,[1],inactive
same,Potency,[2],inactive
same,Potency,[3],inactive
same,Potency,[4],inactive
same,Potency,[5],inactive
same,Potency,[7],inactive
same,Potency,[8],inactive
same,Potency,[9],inactive
Cc1cccc(C)c1OCC(=O)N[C@@H](Cc1ccccc1)[C@@H](O)C[C@H](Cc1ccccc1)NC(=O)[C@H](C(C)C)N1CCCNC1=O,Potency,[1],21.1 µM (active)
same,Potency,[2],inactive
same,Potency,[3],18.8 µM (active)
same,Potency,[4],13.3 µM (active)
same,Potency,[5],33.5 µM (active)
same,Potency,[7],13.3 µM (active)
same,Potency,[8],inactive
same,Potency,[9],inactive
C=C(C)C(=O)OCC,Potency,[1],inactive
same,Potency,[2],inactive
same,Potency,[3],inactive
same,Potency,[4],inactive
same,Potency,[5],inactive
same,Potency,[7],inactive
same,Potency,[8],inactive
same,Potency,[9],inactive
NS(=O)(=O)c1ccc(N2CCCCS2(=O)=O)cc1,Potency,[1],inactive
same,Potency,[2],inactive
same,Potency,[3],inactive
same,Potency,[4],inactive
same,Potency,[10],inactive
same,Potency,[5],inactive
same,Potency,[7],inactive
same,Potency,[8],inactive
same,Potency,[9],inactive
CC1=CCCC(C)(C)C12CCC(C)O2 (stereo unspecified),Potency,[1],inactive
same,Potency,[2],inactive
same,Potency,[3],inactive
same,Potency,[4],inactive
same,Potency,[5],inactive
CCN(CC)c1ccc2c(-c3ccccc3C(=O)O)c3ccc(=[N+](CC)CC)cc-3oc2c1,Potency,[1],7.7 µM (active)
same,Potency,[2],11.2 µM (active)
same,Potency,[3],7.7 µM (active)
same,Potency,[4],7.7 µM (active)
same,Potency,[6],inactive
same,Potency,[5],17.2 µM (active)
same,Potency,[7],43.3 µM (active)
same,Potency,[8],inactive
C=C1C(=C/C=C2\CCC[C@]3(C)[C@@H]([C@H](C)/C=C/[C@@H](O)C4CC4)CC[C@@H]23)C[C@@H](O)C[C@@H]1O,Potency,[1],29.8 µM (active)
same,Potency,[2],inactive
same,Potency,[3],inactive
same,Potency,[4],inactive
same,Potency,[6],inactive
same,Potency,[7],29.8 µM (active)
same,Potency,[8],inactive
COc1ccc(S(=O)(=O)N2C(=O)[C@@](c3ccccc3OC)(N3C[C@H](O)C[C@H]3C(=O)N(C)C)c3cc(Cl)ccc32)c(OC)c1,Potency,[1],30.6 µM (active)
same,Potency,[2],inactive
same,Potency,[3],30.6 µM (active)
same,Potency,[4],24.3 µM (active)
same,Potency,[6],inactive
same,Potency,[5],30.6 µM (active)
NCC(=O)O,"viability change, negative = cytotoxic",[1],2.45% [at 19 µM]
same,"activity change, negative = inhibition",[2],-0.476% [at 23.6 µM]
same,"viability change, negative = cytotoxic",[3],-11.9% [at 19 µM]
same,"activity change, negative = cytotoxicity",[4],-8.8% [at 19 µM]
same,"activity, negative = inhibition",[6],-5.57% [at 19 µM]
same,"viability change, negative = cytotoxic",[5],0.187% [at 19 µM]
same,activation,[9],-1.56% [at 19 µM]
Nc1ccc(N)c2c1C(=O)c1ccccc1C2=O,Potency,[1],15.4 µM (active)
same,Potency,[2],17.8 µM (active)
same,Potency,[3],17.2 µM (active)
same,Potency,[4],15.4 µM (active)
same,Potency,[10],inactive
same,Potency,[7],24.3 µM (active)
same,Potency,[8],inactive
O=[N+]([O-])c1ccc(NCCO)c(OCCO)c1,Potency,[1],30.7 µM (active)
same,Potency,[2],inactive
same,Potency,[3],43.3 µM (active)
same,Potency,[4],48.6 µM (active)
same,Potency,[5],48.6 µM (active)
same,Potency,[7],inactive
same,Potency,[8],inactive
same,Potency,[9],inactive
O=C(O)c1ccc(-n2nc(-c3ccccc3O)nc2-c2ccccc2O)cc1,Potency,[1],23.7 µM (active)
same,Potency,[2],inactive
same,Potency,[3],inactive
same,Potency,[4],inactive
same,Potency,[10],inactive
same,Potency,[5],inactive
same,Potency,[7],10.6 µM (active)
same,Potency,[8],inactive
CCOc1ccc(N=Nc2ccc(/C=C/c3ccc(N=Nc4ccc(OCC)cc4)cc3S(=O)(=O)O)c(S(=O)(=O)O)c2)cc1,Potency,[1],24 µM (active)
same,Potency,[2],inactive
same,Potency,[3],24 µM (active)
same,Potency,[4],21.4 µM (active)
same,Potency,[10],inactive
same,Potency,[5],47.8 µM (active)
same,Potency,[9],inactive
OC(C#CCN1CCCC1)(c1ccccc1)c1ccccc1,Potency,[1],inactive
same,Potency,[2],inactive
same,Potency,[3],inactive
same,Potency,[4],inactive
same,Potency,[5],inactive
same,Potency,[7],inactive
same,Potency,[8],inactive
same,Potency,[9],inactive
COc1cc(Cl)c(OC)cc1N,Potency,[1],inactive
same,Potency,[2],inactive
same,Potency,[3],inactive
same,Potency,[4],inactive
same,Potency,[5],inactive
COc1ccc(C(=O)N2CCN(CC(=O)N3CCOCC3)CC2)cc1,Potency,[1],inactive
same,Potency,[2],inactive
same,Potency,[3],inactive
same,Potency,[4],inactive
same,Potency,[5],inactive
same,Potency,[7],inactive
same,Potency,[8],inactive
same,Potency,[9],inactive
CO[C@@H]1[C@H](OC(=O)/C=C/C=C/C=C/C=C/C(=O)O)CC[C@]2(CO2)[C@H]1[C@@]1(C)O[C@@H]1CC=C(C)C,Potency,[1],inactive
same,Potency,[2],inactive
same,Potency,[3],inactive
same,Potency,[4],inactive
same,Potency,[10],inactive
same,Potency,[7],inactive
same,Potency,[8],inactive
same,Potency,[9],inactive
O=C(O)C1(C(=O)O)CCC1.[NH2-].[NH2-].[Pt+2],Potency,[1],inactive
same,Potency,[2],inactive
same,Potency,[3],inactive
same,Potency,[4],inactive
same,Potency,[6],inactive
same,Potency,[5],inactive
same,Potency,[9],inactive
O=[N+]([O-])c1ccc2[nH]ncc2c1,Potency,[1],inactive
same,Potency,[2],inactive
same,Potency,[3],inactive
same,Potency,[4],inactive
same,Potency,[9],inactive
COc1cc2c(cc1OC)C(C(C(=O)N(CCc1ccc(OC)c(OC)c1OC)CCc1ccc(OC)c(OC)c1OC)c1ccccc1)=NCC2 (stereo unspecified),Potency,[1],23.7 µM (active)
same,Potency,[2],inactive
same,Potency,[3],inactive
same,Potency,[4],inactive
same,Potency,[7],23.7 µM (active)
same,Potency,[8],inactive
same,Potency,[9],inactive
C/C=C/C=C/CO,Potency,[1],inactive
same,Potency,[2],inactive
same,Potency,[3],inactive
same,Potency,[4],inactive
same,Potency,[5],inactive
same,Potency,[9],inactive
CN(C)CCN(Cc1ccccc1)c1ccccn1,Potency,[1],inactive
same,Potency,[2],inactive
same,Potency,[3],inactive
same,Potency,[4],inactive
same,Potency,[5],inactive
same,Potency,[9],inactive
O=C(O)CC(=O)C(=O)O,Potency,[1],inactive
same,Potency,[2],inactive
same,Potency,[3],inactive
same,Potency,[4],inactive
same,Potency,[5],inactive
same,Potency,[9],inactive
